# Test results from PubChem BioAssay (NCATS).
# A number with no mark means an inactive call. Records with an inconclusive call do not appear. Activity calls are given as the source filed them. Unless noted, calls follow the shape of the dose curve; as a rule, active = well fitted curve in the direction sought with a large enough effect; inconclusive = small, poorly fitted or top-dose-only effect, or another doubt; inactive = no such curve, though single readings can be large; an effect the other way counts as inactive or inconclusive.
# Columns and labels:
# [1] = target: Cytochrome P450 3A4 (Homo sapiens) (UniProt P08684); assay: qHTS Assay for Inhibitors and Substrates of Cytochrome P450 3A4 (AID 884); also: nearly all actives have a fitted effect of over 50% in size; also: potency is read from the fitted curve at half-maximal effect; as to activity change, negative = inhibition: series mostly up to about 57 µM; % is scaled to controls: 0 for no effect and ±100 for the full control effect
# In short: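 20 nM human CYP3A4 with 25 uM Luciferin-PPXE (at KM) in 200 mM KPO4, preincubated 10 min with compound; NADPH regeneration started a 60 min RT reaction. Luciferin detected by luminescence, normalized to 57 uM ketoconazole as full inhibition.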
# [2] = target: Cytochrome P450 3A4 (Homo sapiens) (UniProt P08684); assay: qHTS Assay for Activators of Cytochrome P450 3A4 (AID 885); also: nearly all actives have a fitted effect of over 65% in size; also: potency is read from the fitted curve at half-maximal effect
# In short: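 Quantitative HTS format: compounds preincubated with 20nM human CYP3A4 and Luciferin-PPXE substrate at KM, reaction started by NADPH regeneration, stopped after 60 min, luciferase luminescence read 20 min later.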
# [3] = target: Cytochrome P450 2D6 (Homo sapiens) (UniProt P10635); assay: qHTS Assay for Inhibitors and Substrates of Cytochrome P450 2D6 (AID 891); also: nearly all actives have a fitted effect of over 60% in size; also: potency is read from the fitted curve at half-maximal effect;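 as to activity change, negative = inhibition: luciferin methyl ether substrate demethylated by CYP2D6 with NADPH regeneration; % is scaled to controls: 0 for no effect and ±100 for the full control effect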
# In short: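 Human CYP2D6 (5 nM) with 30 uM Luciferin-ME EGE (at Km) in 100 mM KPO4, compound preincubated 10 min, then NADPH regeneration system for 60 min at room temperature. Luciferin read by luminescence; normalized to 1.43 uM quinidine.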
# [4] = target: Cytochrome P450 2C19 (Homo sapiens) (UniProt P33261); assay: qHTS Assay for Inhibitors and Substrates of Cytochrome P450 2C19 (AID 899); also: nearly all actives have a fitted effect of over 60% in size; also: potency is read from the fitted curve at half-maximal effect
# In short: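 Human CYP2C19 (5nM) with Luciferin-H EGE at 10uM (its KM) in 50mM KPO4 was preincubated with compound for 10 min at 37C. NADPH regeneration started a 60 min 37C reaction. Luciferin was read by luminescence, normalized to 57uM ketoconazole.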
# [5] = Confirmation and Secondary Assay for Modulators of Hemoglobin Beta Chain Splicing at IVS2 654 locus (AID 910);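 also: per-well total GFP intensity by laser scanning cytometry after 2-day treatment; % of control where 0% means no effect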
# In short: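 HeLa cells stably carrying EGFP interrupted by mutant beta-globin IVS2-654 intron (CMV-driven) were treated with compound for 2 days at 37C; corrected splicing was scored as total peak GFP intensity per well (488 nm excitation, 500-520 nm emission).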
# [6] = Confirmation and Secondary Assay for Modulators of Hemoglobin Beta Chain Splicing at IVS2 705 locus (AID 930);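 also: HeLa cells stably expressing the EGFP-705 splicing reporter; GFP fluorescence per well restored by corrected splicing of the IVS2-705 intron in EGFP; series mostly up to about 46 µM; % of control where 0% means no effect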
# In short: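 HeLa EGFP-705 reporter; 500 cells/well, o/n 37C 5% CO2; cpd 2 d; 488 ex/500-520 em laser scan; total peak GFP intensity/well. Ref: 500 nM […] antisense PNA.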
# [7] = qHTS Assay for Identification of Small Molecule Agonists for Hypoxia Response Element Signaling Pathway (AID 914; active = well fitted activation curve with a large enough effect in the signal ratio, with a control signal flat, not every such curve was filed as active; the % refers to the signal ratio; also: % of control where 0% means no effect); conditions: ME-180 (cervical carcinoma) HRE-bla reporter, beta-lactamase ratio, CoCl2, 17 h; hits give high values
# In short: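 Read-out: CCF4 FRET ratio of 460nm to 530nm emission (excitation 405nm) after 2.5 hours at room temperature, taken from HRE-bla ME-180 cells that had been exposed to compound and EC50 CoCl2 for 17 hours.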
# Sequence of Cytochrome P450 2C19 (Homo sapiens) (P33261 whole entry, looked up): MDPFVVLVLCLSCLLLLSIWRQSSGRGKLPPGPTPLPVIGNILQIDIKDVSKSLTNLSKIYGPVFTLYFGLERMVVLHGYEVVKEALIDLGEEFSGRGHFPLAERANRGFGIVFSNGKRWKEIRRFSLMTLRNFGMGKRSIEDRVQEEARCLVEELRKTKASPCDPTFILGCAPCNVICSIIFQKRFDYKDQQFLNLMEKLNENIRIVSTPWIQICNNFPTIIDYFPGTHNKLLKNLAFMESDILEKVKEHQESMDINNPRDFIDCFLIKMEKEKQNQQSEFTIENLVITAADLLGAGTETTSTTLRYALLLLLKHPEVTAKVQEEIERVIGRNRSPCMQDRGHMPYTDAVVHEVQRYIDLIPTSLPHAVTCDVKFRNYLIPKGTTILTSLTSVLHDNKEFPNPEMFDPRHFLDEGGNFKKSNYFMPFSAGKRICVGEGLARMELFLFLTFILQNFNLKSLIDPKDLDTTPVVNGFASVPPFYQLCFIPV
# Sequence of Cytochrome P450 3A4 (Homo sapiens) (P08684 whole entry, looked up): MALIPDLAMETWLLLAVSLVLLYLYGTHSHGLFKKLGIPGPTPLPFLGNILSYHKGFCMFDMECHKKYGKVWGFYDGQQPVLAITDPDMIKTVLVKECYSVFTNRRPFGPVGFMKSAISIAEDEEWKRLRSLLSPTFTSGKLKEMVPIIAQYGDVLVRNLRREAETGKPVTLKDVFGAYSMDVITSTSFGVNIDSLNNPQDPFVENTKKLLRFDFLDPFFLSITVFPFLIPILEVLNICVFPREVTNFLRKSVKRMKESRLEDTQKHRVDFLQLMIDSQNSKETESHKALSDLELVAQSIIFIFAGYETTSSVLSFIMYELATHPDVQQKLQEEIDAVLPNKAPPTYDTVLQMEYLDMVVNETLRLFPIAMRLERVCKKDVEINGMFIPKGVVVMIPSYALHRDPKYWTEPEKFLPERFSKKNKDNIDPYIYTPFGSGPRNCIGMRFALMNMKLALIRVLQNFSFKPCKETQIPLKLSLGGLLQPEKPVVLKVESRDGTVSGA
# Sequence of Cytochrome P450 2D6 (Homo sapiens) (P10635 whole entry, looked up): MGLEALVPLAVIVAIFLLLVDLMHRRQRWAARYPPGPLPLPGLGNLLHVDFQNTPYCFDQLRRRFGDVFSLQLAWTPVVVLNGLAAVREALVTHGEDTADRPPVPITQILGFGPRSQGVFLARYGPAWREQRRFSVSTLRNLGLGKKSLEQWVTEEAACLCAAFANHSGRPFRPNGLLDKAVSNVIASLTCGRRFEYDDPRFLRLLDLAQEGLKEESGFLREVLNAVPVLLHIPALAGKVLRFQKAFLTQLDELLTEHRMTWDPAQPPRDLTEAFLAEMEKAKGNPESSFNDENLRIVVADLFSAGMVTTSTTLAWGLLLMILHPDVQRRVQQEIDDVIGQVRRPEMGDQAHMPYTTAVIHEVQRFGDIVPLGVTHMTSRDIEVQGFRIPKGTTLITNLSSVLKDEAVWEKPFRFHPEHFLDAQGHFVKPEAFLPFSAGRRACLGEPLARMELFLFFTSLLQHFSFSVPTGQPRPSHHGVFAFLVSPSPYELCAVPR
smiles,measurement,setting,value
CCCCC#CC1C=CC(Oc2ccc(C(=O)OC)cc2)C(COC(=O)OCC)O1 (centres undefined),Potency,[1],3.98 µM (active)
same,"activity change, positive = activation",[2],-80.8% [at 11.4 µM]
same,Potency,[3],inactive
same,Potency,[4],inactive
COc1ccc(/C=C/N(CCc2ccc(OC)c(OC)c2)C(=O)C(F)(F)F)cc1,Potency,[1],2 µM (active)
same,"activity change, positive = activation",[2],-97.3% [at 11.4 µM]
same,Potency,[4],0.0794 µM (active)
C=CCOC(=O)C(C(C)=O)C(NC(=O)OC)c1ccc(Cl)cc1 (centres undefined),Potency,[1],1.26 µM (active)
same,"activity change, positive = activation",[2],-107% [at 11.4 µM]
same,Potency,[3],inactive
same,Potency,[4],0.251 µM (active)
COc1cccc([C@@H]2Oc3ccc(OC)cc3/C(=N/O[C@@H](C)CN3CCCc4nc(C)c(C)cc43)[C@@H]2O)c1,Potency,[1],3.16 µM (active)
same,"activity change, positive = activation",[2],-92.2% [at 11.4 µM]
same,Potency,[3],3.98 µM (active)
O=C(/C=C\c1ccc2c(c1)OCO2)c1ccc(F)cc1,Potency,[1],3.16 µM (active)
same,"activity change, positive = activation",[2],-89.5% [at 11.4 µM]
same,Potency,[3],2 µM (active)
Nc1ccccc1C(=O)/C=C\c1ccc2c(c1)OCO2,Potency,[1],3.16 µM (active)
same,"activity change, positive = activation",[2],-84.3% [at 11.4 µM]
same,Potency,[3],3.16 µM (active)
COc1ccc(O[C@H]2C=C[C@@H](c3ccccc3)O[C@H]2CO/N=C2/[C@H]3O[C@@H]3[C@@H](O)[C@H]3[C@H]2CCn2c(=O)n(-c4ccccc4)c(=O)n23)cc1,Potency,[1],3.16 µM (active)
same,"activity change, positive = activation",[2],-86.5% [at 11.4 µM]
same,Potency,[4],2.51 µM (active)
C=CCOC(=O)C(C(C)=O)C(NC(=O)OC)c1cccc(F)c1 (centres undefined),Potency,[1],0.0794 µM (active)
same,"activity change, positive = activation",[2],-72.4% [at 11.4 µM]
same,Potency,[3],inactive
same,Potency,[4],0.1 µM (active)
CC(=O)c1ccc(OC2C=CC(c3ccc(Cl)cc3)OC2CO)cc1 (centres undefined),"activity change, negative = inhibition",[1],-21.5% [at 11.4 µM]
same,Potency,[3],inactive
same,Potency,[4],5.01 µM (active)
COc1ccc(-c2cc(=O)c3ccccc3o2)cc1,Potency,[1],2 µM (active)
same,Potency,[2],inactive
same,outcome,[5],inactive
same,outcome,[6],inactive
O=C1C=CC(=C(c2ccc(O)cc2)c2ccc(O)cc2)C=C1,Potency,[1],20 µM (active)
same,Potency,[2],inactive
same,outcome,[5],inactive
same,outcome,[6],inactive
CC(=O)OCC1OC(c2ccc3c(c2)OCO3)C=CC1OC(C)=O (centres undefined),Potency,[1],3.98 µM (active)
same,Potency,[4],0.316 µM (active)
CCOC(=O)OCC1OC(C#Cc2ccc(C(C)(C)C)cc2)C=CC1OC(=O)OCC (centres undefined),"activity change, negative = inhibition",[1],-12.4% [at 11.4 µM]
same,Potency,[3],inactive
same,Potency,[4],inactive
CCCNC(=O)OC[C@@H]1O[C@H](CCO/N=C\[C@@H](C)[C@H](OCc2ccccc2)C(C)C)C=C[C@@H]1Oc1ccc(OC)cc1,Potency,[1],3.98 µM (active)
same,Potency,[4],3.16 µM (active)
COc1cc2c(cc1OC)-c1c(oc3cc(O)cc(O)c3c1=O)CO2,Potency,[1],10 µM (active)
same,Potency,[2],inactive
same,outcome,[5],inactive
same,outcome,[6],inactive
Cc1ccc(S(=O)(=O)N[C@H]2COC(=O)[C@@H](Cc3ccccc3)NC(=O)[C@@H](C)COC(=O)C/C=C\[C@@H]2C)cc1,Potency,[1],3.98 µM (active)
same,"activity change, positive = activation",[2],-80.1% [at 11.4 µM]
same,Potency,[4],inactive
COc1ccc(O[C@H]2C=C[C@@H](c3ccccc3)O[C@@H]2CO/N=C(\C)CCN2CCCCc3nc(C)c(C)cc32)cc1,Potency,[1],3.98 µM (active)
same,"activity change, positive = activation",[2],-86.9% [at 11.4 µM]
same,Potency,[4],2.51 µM (active)
CC(=O)OCC1OC(C#Cc2ccc(C(C)(C)C)cc2)C=CC1OC(C)=O (centres undefined),"activity change, negative = inhibition",[1],-26.6% [at 11.4 µM]
same,Potency,[3],inactive
same,Potency,[4],inactive
CCOC(=O)OCC1OC(c2ccccc2)C=CC1OC(=O)OCC (centres undefined),"activity change, negative = inhibition",[1],-18.7% [at 11.4 µM]
same,Potency,[3],inactive
same,Potency,[4],3.98 µM (active)
CCOC(=O)OCC1OC(c2ccc(C(C)=O)cc2)C=CC1Oc1ccc(-c2ccccc2)cc1 (centres undefined),"activity change, negative = inhibition",[1],-27.8% [at 11.4 µM]
same,Potency,[3],inactive
same,Potency,[4],inactive
COc1ccc(COC(=O)N/N=C2/C[C@@H](O)[C@@H](O)[C@@H]3[C@@H]4C(=O)N(c5cccc(Oc6ccccc6)c5)C(=O)[C@H]4CC[C@H]23)cc1,Potency,[1],3.16 µM (active)
same,"activity change, positive = activation",[2],-68.2% [at 11.4 µM]
same,activation,[7],-10.1%
COc1c(-c2coc3cc4c(cc3c2=O)CC(OC(C)=O)C(C)(C)O4)ccc2c1C=CC(C)(C)O2 (centres undefined),Potency,[1],inactive
same,Potency,[2],5.01 µM (active)
same,outcome,[5],inactive
same,outcome,[6],inactive
COc1ccc(-c2cc(=O)c3ccccc3o2)cc1OC,Potency,[1],7.94 µM (active)
same,Potency,[2],inactive
same,outcome,[5],inactive
same,outcome,[6],inactive
CC(C)=CCc1c(O)cc2occ(-c3ccc4c(c3)OCO4)c(=O)c2c1O,Potency,[1],3.98 µM (active)
same,Potency,[2],inactive
same,outcome,[5],inactive
same,outcome,[6],inactive
